Article PMC8384837, “Expanding the binding specificity for RNA recognition by a PUF domain”
Where a chain is given by its changes, count along the chain named.

How the values were obtained:
Experiment in all cases: yeast three-hybrid, YBZ-1, SC-Leu-His + 0.5 mM 3-AT, 4 days
Conditions in all cases: tags: N-Gal4 AD-HA kept; label: inside an RPR1-promoter hybrid RNA with tandem MS2 sites; ssRNA
PUM1 PUF domain R3-TFP = PUM1 PUF domain R3-TFP (Homo sapiens, UniProt Q14671 828-1176, C935T;R936F;Q939P)
How it was run: (§1)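 The interaction score is the log change in how often each variant appears, from input to selection. Frequencies came from PCR-amplified, Illumina-sequenced repeat regions of Pumilio-1 PUF domain libraries grown in strain YBZ-1 (LexA–MS2 coat fusion, HIS3 reporter) alongside matching RNA elements. Input plates were SC-Leu and selection plates were SC-Leu-His + 0.5 mM 3-AT, each for four days, and the log2 calculation used a pseudocount of 1 where a variant was absent.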

PUM1 PUF domain R3-RQV = PUM1 PUF domain R3-RQV (Homo sapiens, UniProt Q14671 828-1176, C935R;R936Q;Q939V)
How it was run: as §1

PUM1 PUF domain R6-GHR = biological target: T1, PUM1 PUF domain R6-GHR (Homo sapiens, UniProt Q14671 828-1176, N1043G;Y1044H;Q1047R)
T1 sequence: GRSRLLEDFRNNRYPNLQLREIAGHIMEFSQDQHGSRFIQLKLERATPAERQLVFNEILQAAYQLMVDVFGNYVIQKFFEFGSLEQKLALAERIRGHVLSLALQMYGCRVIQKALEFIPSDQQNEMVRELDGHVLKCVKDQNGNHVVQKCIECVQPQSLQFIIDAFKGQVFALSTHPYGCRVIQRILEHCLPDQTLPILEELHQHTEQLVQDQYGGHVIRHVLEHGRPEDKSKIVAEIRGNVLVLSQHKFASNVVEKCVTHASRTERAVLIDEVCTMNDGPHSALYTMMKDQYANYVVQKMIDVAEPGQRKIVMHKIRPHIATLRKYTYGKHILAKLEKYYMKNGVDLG
How it was run: as §1

PUM1 PUF domain R8-RRK = PUM1 PUF domain R8-RRK (Homo sapiens, UniProt Q14671 828-1176, N1122R;Y1123R;Q1126K)
How it was run: as §1

PUM1 PUF domain R4-CMG = PUM1 PUF domain R4-CMG (Homo sapiens, UniProt Q14671 828-1176, N971C;H972M;Q975G)
How it was run: as §1

PUM1 PUF domain R4-SMC = PUM1 PUF domain R4-SMC (Homo sapiens, UniProt Q14671 828-1176, N971S;H972M;Q975C)
How it was run: as §1

PUM1 PUF domain R5-RFP = PUM1 PUF domain R5-RFP (Homo sapiens, UniProt Q14671 828-1176, C1007R;R1008F;Q1011P)
How it was run: as §1

PUM1 PUF domain R8-PYG = PUM1 PUF domain R8-PYG (Homo sapiens, UniProt Q14671 828-1176, N1122P;Q1126G)
How it was run: as §1

PUM1 PUF domain R3-LFC = PUM1 PUF domain R3-LFC (Homo sapiens, UniProt Q14671 828-1176, C935L;R936F;Q939C)
How it was run: as §1

PUM1 PUF domain R5-TNG = PUM1 PUF domain R5-TNG (Homo sapiens, UniProt Q14671 828-1176, C1007T;R1008N;Q1011G)
How it was run: as §1

PUM1 PUF domain R6-CYQ = biological target: T2, PUM1 PUF domain R6-CYQ (Homo sapiens, UniProt Q14671 828-1176, N1043C)
T2 sequence: T1 sequence with G216C, H217Y, R220Q
How it was run: as §1

PUM1 PUF domain R5-RKN = PUM1 PUF domain R5-RKN (Homo sapiens, UniProt Q14671 828-1176, C1007R;R1008K;Q1011N)
How it was run: as §1

PUM1 PUF domain R5-KKE = PUM1 PUF domain R5-KKE (Homo sapiens, UniProt Q14671 828-1176, C1007K;R1008K;Q1011E)
How it was run: as §1

PUM1 PUF domain R4-GNL = PUM1 PUF domain R4-GNL (Homo sapiens, UniProt Q14671 828-1176, N971G;H972N;Q975L)
How it was run: as §1

PUM1 PUF domain R4-PWK = PUM1 PUF domain R4-PWK (Homo sapiens, UniProt Q14671 828-1176, N971P;H972W;Q975K)
How it was run: as §1

PUM1 PUF domain R2-AFS = PUM1 PUF domain R2-AFS (Homo sapiens, UniProt Q14671 828-1176, N899A;Y900F;Q903S)
How it was run: as §1

PUM1 PUF domain R2-LFG = PUM1 PUF domain R2-LFG (Homo sapiens, UniProt Q14671 828-1176, N899L;Y900F;Q903G)
How it was run: as §1

PUM1 PUF domain R7-RGS = PUM1 PUF domain R7-RGS (Homo sapiens, UniProt Q14671 828-1176, S1079R;N1080G;E1083S)
How it was run: as §1

“GGCUAGAACUAGUGGAUCCCCCGGCGCCCGGCGGCUCGAGCCCGGGUAAGUGUAAUUAGUCUGCAUGCCGCCGGGCGCCAUGCCUGCAGGUCGACUCUAGAAAACAUG” was tested, and the binding signal (PUM1 PUF domain R3-TFP) was 3.79 log2 enrichment (interaction score) and the binding signal (PUM1 PUF domain R3-RQV) was 4.16 log2 enrichment (interaction score).

In the case of “GGCUAGAACUAGUGGAUCCCCCGGCGCCCGGCGGCUCGAGCCCGGGUAAGUGUAAAUAGUCUGCAUGCCGCCGGGCGCCAUGCCUGCAGGUCGACUCUAGAAAACAUG”, the binding signal (PUM1 PUF domain R3-TFP) is reported as 4.82 log2 enrichment (interaction score), the binding signal (PUM1 PUF domain R6-GHR) is reported as 3.81 log2 enrichment (interaction score) and the binding signal (PUM1 PUF domain R8-RRK) is reported as 4.75 log2 enrichment (interaction score). For the same sequence, the binding signal (PUM1 PUF domain R4-CMG) was 3.4 log2 enrichment (interaction score), the binding signal (PUM1 PUF domain R4-SMC) was 3.15 log2 enrichment (interaction score) and the binding signal (PUM1 PUF domain R5-RFP) was 2.31 log2 enrichment (interaction score). For the same sequence, the binding signal (PUM1 PUF domain R8-PYG) was 1.81 log2 enrichment (interaction score) and the binding signal (PUM1 PUF domain R3-LFC) was 1.84 log2 enrichment (interaction score).

“GGCUAGAACUAGUGGAUCCCCCGGCGCCCGGCGGCUCGAGCCCGGGUAAGUGCAAAUAGUCUGCAUGCCGCCGGGCGCCAUGCCUGCAGGUCGACUCUAGAAAACAUG” was tested, and the binding signal (PUM1 PUF domain R6-GHR) was 2.2 log2 enrichment (interaction score).

For “GGCUAGAACUAGUGGAUCCCCCGGCGCCCGGCGGCUCGAGCCCGGGUAAGCGUAAAUAGUCUGCAUGCCGCCGGGCGCCAUGCCUGCAGGUCGACUCUAGAAAACAUG”, the binding signal (PUM1 PUF domain R8-RRK) was 5.29 log2 enrichment (interaction score) and the binding signal (PUM1 PUF domain R8-PYG) was 2.76 log2 enrichment (interaction score).

With “GGCUAGAACUAGUGGAUCCCCCGGCGCCCGGCGGCUCGAGCCCGGGUAAGUGUUAAUAGUCUGCAUGCCGCCGGGCGCCAUGCCUGCAGGUCGACUCUAGAAAACAUG” the binding signal (PUM1 PUF domain R5-TNG) was 3.75 log2 enrichment (interaction score).

“GGCUAGAACUAGUGGAUCCCCCGGCGCCCGGCGGCUCGAGCCCGGGUAAGUGAAAAUAGUCUGCAUGCCGCCGGGCGCCAUGCCUGCAGGUCGACUCUAGAAAACAUG” was tested, and the binding signal (PUM1 PUF domain R6-CYQ) was 6 log2 enrichment (interaction score).

With “GGCUAGAACUAGUGGAUCCCCCGGCGCCCGGCGGCUCGAGCCCGGGUAAGUGUCAAUAGUCUGCAUGCCGCCGGGCGCCAUGCCUGCAGGUCGACUCUAGAAAACAUG” the binding signal (PUM1 PUF domain R5-RKN) was 2.84 log2 enrichment (interaction score), the binding signal (PUM1 PUF domain R5-KKE) was 5.07 log2 enrichment (interaction score) and the binding signal (PUM1 PUF domain R5-RFP) was 4.87 log2 enrichment (interaction score).

In the case of “GGCUAGAACUAGUGGAUCCCCCGGCGCCCGGCGGCUCGAGCCCGGGUAAGUGUACAUAGUCUGCAUGCCGCCGGGCGCCAUGCCUGCAGGUCGACUCUAGAAAACAUG”, the binding signal (PUM1 PUF domain R4-CMG) is reported as 2.47 log2 enrichment (interaction score), the binding signal (PUM1 PUF domain R4-GNL) is reported as 1.04 log2 enrichment (interaction score) and the binding signal (PUM1 PUF domain R4-PWK) is reported as 6.55 log2 enrichment (interaction score).

In the case of “GGCUAGAACUAGUGGAUCCCCCGGCGCCCGGCGGCUCGAGCCCGGGUAAGUGUAAAAAGUCUGCAUGCCGCCGGGCGCCAUGCCUGCAGGUCGACUCUAGAAAACAUG”, the binding signal (PUM1 PUF domain R2-AFS) is reported as 3.67 log2 enrichment (interaction score) and the binding signal (PUM1 PUF domain R2-LFG) is reported as 3.76 log2 enrichment (interaction score).

For “GGCUAGAACUAGUGGAUCCCCCGGCGCCCGGCGGCUCGAGCCCGGGUAAGUGUAUAUAGUCUGCAUGCCGCCGGGCGCCAUGCCUGCAGGUCGACUCUAGAAAACAUG”, the binding signal (PUM1 PUF domain R4-SMC) was 2.83 log2 enrichment (interaction score), the binding signal (PUM1 PUF domain R4-GNL) was 3.47 log2 enrichment (interaction score) and the binding signal (PUM1 PUF domain R4-PWK) was 6.97 log2 enrichment (interaction score).

“GGCUAGAACUAGUGGAUCCCCCGGCGCCCGGCGGCUCGAGCCCGGGUAAGUUUAAAUAGUCUGCAUGCCGCCGGGCGCCAUGCCUGCAGGUCGACUCUAGAAAACAUG” was tested, and the binding signal (PUM1 PUF domain R7-RGS) was 3.37 log2 enrichment (interaction score).

With “GGCUAGAACUAGUGGAUCCCCCGGCGCCCGGCGGCUCGAGCCCGGGUAAGUCUAAAUAGUCUGCAUGCCGCCGGGCGCCAUGCCUGCAGGUCGACUCUAGAAAACAUG” the binding signal (PUM1 PUF domain R7-RGS) was 1.66 log2 enrichment (interaction score).

In the case of “GGCUAGAACUAGUGGAUCCCCCGGCGCCCGGCGGCUCGAGCCCGGGUAAGUGUAAAGAGUCUGCAUGCCGCCGGGCGCCAUGCCUGCAGGUCGACUCUAGAAAACAUG”, the binding signal (PUM1 PUF domain R2-LFG) is reported as 0.94 log2 enrichment (interaction score).

For “GGCUAGAACUAGUGGAUCCCCCGGCGCCCGGCGGCUCGAGCCCGGGUAAGUGUAAGUAGUCUGCAUGCCGCCGGGCGCCAUGCCUGCAGGUCGACUCUAGAAAACAUG”, the binding signal (PUM1 PUF domain R3-LFC) was 5.61 log2 enrichment (interaction score).
